Assay results as given in PubChem BioAssay AID1159580 (chemical genetic matrix, 2015).
The campaign covered roughly 5,500 compounds. About 2,000 (36%) were called active. About 18% were inconclusive and are not listed. Cut-off read from the data, not from the text of the source: active = normalized growth mostly below about 0.91 (no sharp cut-off); inconclusive = no clear call, values can overlap the other calls; inactive = mostly above about 0.92. The list shows a part of the results.

Experiment: chemical genetic growth profiling, strain panel (AID 1159580);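 note: tested at 20 µM; growth read once vehicle control cultures reached saturation at 30 °C; 1 = growth at the plate median or of vehicle wells; lower values mean less growth of the strain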
Conditions: growth OD
[1] = S. cerevisiae deletion strains, locus YHR030C, strain SLT2, stronger effect = lower value
[2] = S. cerevisiae deletion strains, locus YAL013W, strain DEP1, stronger effect = lower value
[3] = S. cerevisiae deletion strains, locus YBR229C, strain ROT2, stronger effect = lower value
[4] = S. cerevisiae deletion strains, locus YDL101C, strain DUN1, stronger effect = lower value
[5] = S. cerevisiae deletion strains, locus YDR150W, strain NUM1, stronger effect = lower value
[6] = S. cerevisiae deletion strains, locus YEL061C, strain CIN8, stronger effect = lower value
[7] = S. cerevisiae deletion strains, locus YGR078C, strain PAC10, stronger effect = lower value
[8] = S. cerevisiae deletion strains, locus YHR087W, strain rtc3, stronger effect = lower value
[9] = S. cerevisiae deletion strains, locus YJR043C, strain POL32, stronger effect = lower value
[10] = S. cerevisiae deletion strains, locus YJR075W, strain HOC1, stronger effect = lower value
[11] = S. cerevisiae deletion strains, locus YLR039C, strain RIC1, stronger effect = lower value
[12] = S. cerevisiae deletion strains, locus YLR058C, strain SHM2 (second series), stronger effect = lower value
[13] = S. cerevisiae deletion strains, locus YLR085C, strain ARP6, stronger effect = lower value
[14] = S. cerevisiae deletion strains, locus YLR262C, strain YPT6, stronger effect = lower value
[15] = S. cerevisiae deletion strains, locus YML094W, strain GIM5, stronger effect = lower value
[16] = S. cerevisiae deletion strains, locus YMR219W, strain ESC1, stronger effect = lower value
[17] = S. cerevisiae deletion strains, locus YMR263W, strain SAP30, stronger effect = lower value
[18] = S. cerevisiae deletion strains, locus YNL153C, strain GIM3, stronger effect = lower value
[19] = S. cerevisiae deletion strains, locus YNL298W, strain CLA4 (second series), stronger effect = lower value
[20] = S. cerevisiae deletion strains, locus YNL322C, strain KRE1, stronger effect = lower value
[21] = S. cerevisiae deletion strains, locus YNR030W, strain Alg12, stronger effect = lower value
[22] = S. cerevisiae deletion strains, locus YPL055C, strain LGE1, stronger effect = lower value
[23] = S. cerevisiae deletion strains, locus YPL241C, strain CIN2, stronger effect = lower value
[24] = S. cerevisiae deletion strains, locus YPR135W, strain CTF4, stronger effect = lower value
[25] = S. cerevisiae deletion strains, locus YDL134C, strain PPH21, stronger effect = lower value
[26] = S. cerevisiae deletion strains, locus YMR307W, strain GAS1, stronger effect = lower value

Measured: normalized growth

C[C@H]1O[C@H](O[C@H]2[C@H](O)[C@@H](O)[C@@H](O[C@H]3[C@H](O)[C@@H](O)C(O)O[C@@H]3CO)O[C@@H]2CO)[C@H](O)[C@@H](O)[C@@H]1N[C@H]1C=C(CO)[C@@H](O)[C@H](O)[C@H]1O (stereo partly drawn)
inactive: S. cerevisiae deletion strains, locus YAL021C, strain ccr4, stronger effect = lower value 0.999 | S. cerevisiae deletion strains, locus YAL026C, strain drs2, stronger effect = lower value 1.03 | S. cerevisiae deletion strains, locus YAL030W, strain snc1, stronger effect = lower value 0.993 | S. cerevisiae deletion strains, locus YBL061C, strain skt5, stronger effect = lower value 0.984 | S. cerevisiae deletion strains, locus YBR009C, strain hhf1, stronger effect = lower value 1.01 | S. cerevisiae deletion strains, locus YBR023C, strain chs3, stronger effect = lower value 1.01 | S. cerevisiae deletion strains, locus YBR171W, strain sec66, stronger effect = lower value 0.979 | S. cerevisiae deletion strains, locus YBR231C, strain swc5, stronger effect = lower value 0.982 | S. cerevisiae deletion strains, locus YBR279W, strain paf1, stronger effect = lower value 1.01 | S. cerevisiae deletion strains, locus YCL011C, strain gbp2, stronger effect = lower value 1.03 | S. cerevisiae deletion strains, locus YCL016C, strain dcc1, stronger effect = lower value 1.02 | S. cerevisiae deletion strains, locus YCL069W, strain vba3, stronger effect = lower value 1 | S. cerevisiae deletion strains, locus YCR088W, strain abp1, stronger effect = lower value 0.991 | S. cerevisiae deletion strains, locus YDL005C, strain med2, stronger effect = lower value 1 | S. cerevisiae deletion strains, locus YDL040C, strain nat1, stronger effect = lower value 0.99 | S. cerevisiae deletion strains, locus YDR001C, strain nth1, stronger effect = lower value 0.995 | S. cerevisiae deletion strains, locus YDR069C, strain doa4, stronger effect = lower value 0.985 | S. cerevisiae deletion strains, locus YDR137W, strain rgp1, stronger effect = lower value 0.998 | S. cerevisiae deletion strains, locus YDR159W, strain sac3, stronger effect = lower value 0.981 | S. cerevisiae deletion strains, locus YDR195W, strain ref2 0.936 | S. cerevisiae deletion strains, locus YDR297W, strain sur2, stronger effect = lower value 0.988 | S. cerevisiae deletion strains, locus YDR334W, strain swr1, stronger effect = lower value 0.983 | S. cerevisiae deletion strains, locus YDR335W, strain msn5, stronger effect = lower value 0.974 | S. cerevisiae deletion strains, locus YDR392W, strain spt3, stronger effect = lower value 1.04 | S. cerevisiae deletion strains, locus YEL003W, strain gim4, stronger effect = lower value 0.974 | S. cerevisiae deletion strains, locus YEL037C, strain rad23, stronger effect = lower value 0.988 | S. cerevisiae deletion strains, locus YEL061C, strain CIN8 (second series), stronger effect = lower value 0.994 | S. cerevisiae deletion strains, locus YER015W, strain faa2, stronger effect = lower value 1.01 | S. cerevisiae deletion strains, locus YER016W, strain bim1, stronger effect = lower value 1 | S. cerevisiae deletion strains, locus YER111C, strain swi4, stronger effect = lower value 0.984 | S. cerevisiae deletion strains, locus YER155C, strain BEM2 (second series), stronger effect = lower value 0.977 | S. cerevisiae deletion strains, locus YFR010W, strain ubp6, stronger effect = lower value 0.978 | S. cerevisiae deletion strains, locus YGL167C, strain pmr1, stronger effect = lower value 0.974 | S. cerevisiae deletion strains, locus YGL173C, strain kem1, stronger effect = lower value 0.955 | S. cerevisiae deletion strains, locus YGL227W, strain vid30, stronger effect = lower value 0.987 | S. cerevisiae deletion strains, locus YGL240W, strain doc1, stronger effect = lower value 0.964 | S. cerevisiae deletion strains, locus YGL253W, strain hxk2, stronger effect = lower value 0.999 | S. cerevisiae deletion strains, locus YHR013C, strain ard1, stronger effect = lower value 0.992 | S. cerevisiae deletion strains, locus YHR027C, strain rpn1, stronger effect = lower value 1.01 | [1] 0.955 | S. cerevisiae deletion strains, locus YHR079C, strain IRE1, stronger effect = lower value 0.959 | S. cerevisiae deletion strains, locus YHR142W, strain chs7, stronger effect = lower value 0.989 | S. cerevisiae deletion strains, locus YJL092W, strain hpr5, stronger effect = lower value 0.977 | S. cerevisiae deletion strains, locus YJL095W, strain BCK1 (second series), stronger effect = lower value 0.993 | S. cerevisiae deletion strains, locus YJL095W, strain BCK1, stronger effect = lower value 0.957 | S. cerevisiae deletion strains, locus YJL115W, strain asf1, stronger effect = lower value 0.974 | S. cerevisiae deletion strains, locus YJL129C, strain trk1, stronger effect = lower value 0.969 | S. cerevisiae deletion strains, locus YJL154C, strain vps35, stronger effect = lower value 0.964 | S. cerevisiae deletion strains, locus YJL164C, strain tpk1, stronger effect = lower value 1.01 | S. cerevisiae deletion strains, locus YJL166W, strain qcr8, stronger effect = lower value 0.971 | S. cerevisiae deletion strains, locus YJL187C, strain SWE1, stronger effect = lower value 0.999 | S. cerevisiae deletion strains, locus YJR066W, strain TOR1, stronger effect = lower value 0.916 | S. cerevisiae deletion strains, locus YKL160W, strain elf1, stronger effect = lower value 0.968 | S. cerevisiae deletion strains, locus YKR026C, strain gcn3, stronger effect = lower value 0.995 | S. cerevisiae deletion strains, locus YKR091W, strain srl3, stronger effect = lower value 0.988 | S. cerevisiae deletion strains, locus YLL001W, strain dnm1, stronger effect = lower value 0.945 | S. cerevisiae deletion strains, locus YLL026W, stronger effect = lower value 1.01 | S. cerevisiae deletion strains, locus YLL041C, strain sdh2, stronger effect = lower value 0.988 | S. cerevisiae deletion strains, locus YLR027C, strain aat2, stronger effect = lower value 0.993 | S. cerevisiae deletion strains, locus YLR113W, strain HOG1, stronger effect = lower value 0.933 | S. cerevisiae deletion strains, locus YLR221C, strain rsa3, stronger effect = lower value 1.03 | S. cerevisiae deletion strains, locus YLR258W, strain gsy2, stronger effect = lower value 1.01 | S. cerevisiae deletion strains, locus YLR262C, strain YPT6 (second series), stronger effect = lower value 0.959 | S. cerevisiae deletion strains, locus YLR320W, strain mms22, stronger effect = lower value 1.01 | S. cerevisiae deletion strains, locus YLR342W, strain FKS1, stronger effect = lower value 0.973 | S. cerevisiae deletion strains, locus YLR357W, strain rsc2, stronger effect = lower value 0.985 | S. cerevisiae deletion strains, locus YLR370C, strain arc18, stronger effect = lower value 0.993 | S. cerevisiae deletion strains, locus YLR384C, strain iki3, stronger effect = lower value 0.977 | S. cerevisiae deletion strains, locus YML120C, strain ndi1, stronger effect = lower value 0.98 | S. cerevisiae deletion strains, locus YMR058W, strain fet3, stronger effect = lower value 0.996 | S. cerevisiae deletion strains, locus YMR125W, strain sto1, stronger effect = lower value 0.996 | S. cerevisiae deletion strains, locus YMR129W, stronger effect = lower value 0.989 | S. cerevisiae deletion strains, locus YMR205C, strain PFK2, stronger effect = lower value 0.983 | S. cerevisiae deletion strains, locus YMR231W, strain pep5, stronger effect = lower value 0.991 | S. cerevisiae deletion strains, locus YNL071W, strain lat1, stronger effect = lower value 1.01 | S. cerevisiae deletion strains, locus YNL183C, strain NPR1, stronger effect = lower value 0.923 | S. cerevisiae deletion strains, locus YNL209W, strain ssb2, stronger effect = lower value 1.01 | S. cerevisiae deletion strains, locus YNL248C, strain rpa49, stronger effect = lower value 1.01 | S. cerevisiae deletion strains, locus YNL322C, strain KRE1 (second series), stronger effect = lower value 0.988 | S. cerevisiae deletion strains, locus YNR049C, strain mso1, stronger effect = lower value 0.987 | S. cerevisiae deletion strains, locus YOR001W, strain rrp6, stronger effect = lower value 0.96 | S. cerevisiae deletion strains, locus YOR070C, strain gyp1, stronger effect = lower value 1.01 | S. cerevisiae deletion strains, locus YOR080W, strain dia2, stronger effect = lower value 0.98 | S. cerevisiae deletion strains, locus YOR083W, strain WHI5, stronger effect = lower value 0.987 | S. cerevisiae deletion strains, locus YOR106W, strain vam3, stronger effect = lower value 0.979 | S. cerevisiae deletion strains, locus YOR231W, strain MKK1, stronger effect = lower value 0.953 | S. cerevisiae deletion strains, locus YOR265W, strain rbl2, stronger effect = lower value 0.992 | S. cerevisiae deletion strains, locus YOR270C, strain vph1, stronger effect = lower value 1 | S. cerevisiae deletion strains, locus YOR290C, strain snf2, stronger effect = lower value 1.01 | S. cerevisiae deletion strains, locus YPL051W, strain arl3, stronger effect = lower value 1 | S. cerevisiae deletion strains, locus YPL078C, strain atp4, stronger effect = lower value 0.948 | S. cerevisiae deletion strains, locus YPL106C, strain sse1, stronger effect = lower value 1.02 | S. cerevisiae deletion strains, locus YPL240C, strain hsp82, stronger effect = lower value 0.988 | S. cerevisiae deletion strains, locus YPL256C, strain CLN2, stronger effect = lower value 0.967

COc1ccc(Br)c(-c2nnc(-c3ccccc3[N+](=O)[O-])o2)c1
inactive: [2] 0.993 | [3] 1.01 | [4] 0.985 | [5] 0.943 | [6] 0.973 | [7] 1.02 | [1] 0.964 | [8] 1.02 | [9] 0.955 | [10] 0.975 | S. cerevisiae deletion strains, locus YKL190W, strain CNB1, stronger effect = lower value 1.01 | [11] 1.07 | [12] 1.02 | [13] 0.953 | [14] 1.06 | [15] 1 | [16] 1.01 | [17] 0.978 | S. cerevisiae deletion strains, locus YNL128W, strain TEP1, stronger effect = lower value 1.04 | [18] 1 | [19] 0.985 | [20] 1.01 | [21] 1 | [22] 0.953 | [23] 0.977 | [24] 1.07

O=[N+]([O-])c1cccnc1Oc1ccc(Cl)cc1
inactive: [2] 0.94 | [3] 0.939 | [25] 0.973 | [5] 0.917 | [6] 0.977 | [8] 0.93 | [10] 0.933 | [12] 0.95 | [13] 0.789 | [15] 0.937 | [16] 0.954 | [17] 0.936 | [19] 0.858 | [21] 0.906 | [22] 0.959 | [23] 0.935 | S. cerevisiae strains, strain wild type, stronger effect = lower value 0.917
active: S. cerevisiae deletion strains, locus YCL061C, strain MRC1, stronger effect = lower value 0.895 | [4] 0.875 | [7] 0.886 | [1] 0.543 | [9] 0.886 | [11] 0.657 | [14] 0.707 | [18] 0.919 | [20] 0.933 | [24] 0.613

O=[N+]([O-])c1ccc(Oc2c(Cl)cccc2Cl)c(Cl)c1Oc1c(Cl)cccc1Cl
inactive: [2] 0.98 | [3] 0.981 | [4] 0.95 | [25] 0.993 | [5] 0.992 | [6] 0.998 | [7] 0.984 | [1] 0.956 | [8] 1.04 | [9] 0.961 | [10] 1.04 | [11] 0.902 | [12] 0.991 | [13] 0.976 | [14] 0.949 | [15] 1.01 | [16] 1 | [17] 1.01 | [26] 1.02 | [18] 0.986 | [19] 0.953 | [20] 0.987 | [21] 0.969 | [22] 1 | [23] 0.961 | [24] 0.901

CN1CCCC1c1cccnc1 (stereo not drawn)
inactive: [2] 0.987 | S. cerevisiae deletion strains, locus YAL040C, strain CLN3, stronger effect = lower value 0.984 | S. cerevisiae deletion strains, locus YCL061C, strain MRC1 (second series), stronger effect = lower value 0.981 | [5] 0.981 | S. cerevisiae deletion strains, locus YDR363W, strain ESC2, stronger effect = lower value 1.02 | S. cerevisiae deletion strains, locus YER002W, strain NOP16, stronger effect = lower value 0.994 | [26] 1.03 | [18] 0.986 | S. cerevisiae deletion strains, locus YNL175C, strain NOP13, stronger effect = lower value 0.992 | S. cerevisiae deletion strains, locus YNL197C, strain WHI3, stronger effect = lower value 0.995 | S. cerevisiae deletion strains, locus YNL224C, strain SQS1, stronger effect = lower value 0.991 | [20] 0.98 | S. cerevisiae deletion strains, locus YOR083W, strain WHI5 (second series), stronger effect = lower value 0.988 | [22] 1 | [23] 0.984
